6 molecules from PubChem BioAssay (Tox21) can be followed below.

Test [1] in a line: qHTS assay to identify small molecule antagonists of the estrogen receptor alpha (ER-alpha) signaling pathway using the BG1 cell line in the presence of 0.1 nM 17-beta-estradiol - cell viability counter screen (AID 1259241). Note: nearly all actives have a fitted effect of over 40% in size. Note: potency is the fitted concentration of half-maximal effect. A digest of the protocol:
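Cytotoxicity counter-screen: live-cell protease activity measured by fluorescence (30 min reagent step) in the same wells. Cells were VM7Luc4E2 with endogenous ER-alpha and ERE-driven luciferase, treated 22 hr at 37C alongside 0.1 nM 17beta-estradiol final.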
(In general: qHTS replaces the single test concentration by a dilution series.)

Test [2] in a line: qHTS assay to identify small molecule HDAC inhibitors (AID 1259364). Note: potency is the fitted concentration of half-maximal effect.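 Note: wild-type HCT-116 cells with endogenous class I/II HDAC activity; nearly all actives have a fitted effect of over 45% in size.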 A digest of the protocol: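 Quantitative high-throughput format: overnight-seeded HCT-116 cells got compounds for 2 hr at 37C; HDAC-Glo I/II reagent added, 30 min RT, luminescence measured.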
Test [3] can be described thus: qHTS assay to identify small molecule HDAC inhibitors - cell viability counter screen (AID 1259365). For activity change, negative = cytotoxicity: series mostly up to about 92 µM. Note: nearly all actives have a fitted effect of over 50% in size. Note: potency is the fitted concentration of half-maximal effect. A digest of the protocol:
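CellTiter-Glo luminescence (30 min, room temperature) reported viability after a 2 h compound exposure at 37 C. Cells: wild-type HCT-116, 1,500 per well, seeded the night before.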

Test [4] is described as follows: qHTS assay to identify small molecule antagonists of the sonic hedgehog signaling (Shh) pathway - cell viability counter screen (AID 1259367). Note: nearly all actives have a fitted effect of over 55% in size. Note: potency is the fitted concentration of half-maximal effect. A digest of the protocol: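 Cytotoxicity was assessed in parallel with Shh reporter activity by measuring live-cell protease fluorescence (CellTiter-Fluor) in NIH/3T3 cells stably carrying Gli1-Luc, treated with compound under conditioned medium stimulation for 23 hr plus 1 hr reagent incubation.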

A short description of test [5]: qHTS assay to identify small molecule agonists of the sonic hedgehog signaling (Shh) pathway (AID 1259368; calls by dose curve;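 note: NIH/3T3-derived 3T3Gli1-Luc cells carrying a stable Gli1-driven firefly luciferase reporter; series mostly up to about 92 µM; nearly all actives have a fitted effect of over 15% in size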). A digest of the protocol: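 Quantitative high-throughput format using a Gli1-driven firefly luciferase reporter line derived from NIH/3T3 cells. After a 24 hr compound treatment at 37 C and 5% CO2, luminescence reported Gli1 response element activity.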
Test [6] can be described thus: qHTS assay to identify small molecule antagonists of the androgen receptor (AR) signaling pathway using the MDA cell line in the presence of 0.5 nM R1881 - cell viability counter screen (AID 1259242). Note: nearly all actives have a fitted effect of over 45% in size. A digest of the protocol: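 qHTS format. MDA-kb2 (MMTV-luc, AR/GR responsive) + cpd + 0.5 nM R1881 final, 16 hr 37C/0% CO2 → CellTiter-Fluor 30 min → fluorescence intensity.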

Test [7] addresses Estrogen receptor (Homo sapiens) (UniProt P03372). In words: qHTS assay to identify small molecule antagonists of the estrogen receptor alpha (ER-alpha) signaling pathway using the BG1 cell line in the presence of 0.1 nM 17-beta-estradiol (AID 1259244). Note: nearly all actives have a fitted effect of over 50% in size. Note: potency is the fitted concentration of half-maximal effect. A digest of the protocol: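 Reporter is a stably transfected luciferase under four estrogen responsive elements in VM7Luc4E2 cells expressing native full-length ER-alpha; inhibition of 0.1 nM (final) 17beta-estradiol-driven signal over 22 h is read by luminescence.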

A short description of test [8]: qHTS assay to identify small molecule phospholipidosis (PLD) inducers (AID 1259344; active = well fitted curve in the direction sought with a large enough effect; an effect the other way counts as inactive or inconclusive). A digest of the protocol: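 Cells (HepG2, 900 per well) attach for 4 h, receive LipidTOX Red and compound together, incubate 24 h at 37 C, are fixed 30 min with paraformaldehyde/Hoechst, then imaged at one site per well.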
Test [9] is described as follows: qHTS assay to identify small molecule agonists of the sonic hedgehog signaling (Shh) pathway - cell viability counter screen (AID 1259366). Note: nearly all actives have a fitted effect of over 50% in size. Note: potency is the fitted concentration of half-maximal effect. A digest of the protocol:
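Cytotoxicity counter screen: CellTiter-Fluor reagent added after 23 h compound exposure, then 1 h at 37C and fluorescence read. Cells were 3T3 Gli1-Luc, seeded 2,000 per well and dosed 4 h post-plating.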

Results filed as inconclusive are left out. Calls of active or inactive are those of the source. Unless noted, calls come from the whole dose curve; as a rule, active = well fitted curve in the direction sought with a large enough effect in the repeat runs; inconclusive = weak or mixed curves; inactive = no such curve, though single readings can be large; an effect the other way counts as inactive or inconclusive.
% is set by controls: 0 for no effect and ±100 for the full control effect.

Estrogen receptor (Homo sapiens), sequence (P03372 whole entry, looked up): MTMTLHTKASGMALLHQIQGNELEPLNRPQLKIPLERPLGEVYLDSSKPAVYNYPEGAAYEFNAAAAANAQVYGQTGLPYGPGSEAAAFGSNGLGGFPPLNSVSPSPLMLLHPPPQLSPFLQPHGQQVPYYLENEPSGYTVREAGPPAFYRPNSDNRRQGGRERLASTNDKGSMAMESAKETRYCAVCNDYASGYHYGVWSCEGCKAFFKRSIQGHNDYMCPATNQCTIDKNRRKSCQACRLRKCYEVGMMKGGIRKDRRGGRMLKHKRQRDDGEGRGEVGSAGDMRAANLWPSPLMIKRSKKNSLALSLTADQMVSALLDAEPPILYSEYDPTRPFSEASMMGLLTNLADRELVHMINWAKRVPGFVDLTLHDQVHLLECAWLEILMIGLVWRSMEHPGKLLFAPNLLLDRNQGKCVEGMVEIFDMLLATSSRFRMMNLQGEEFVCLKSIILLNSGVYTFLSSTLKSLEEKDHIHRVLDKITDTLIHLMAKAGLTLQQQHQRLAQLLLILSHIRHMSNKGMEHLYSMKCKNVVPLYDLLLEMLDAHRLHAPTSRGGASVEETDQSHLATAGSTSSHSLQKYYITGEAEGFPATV

As for `CN(C)c1ccc(/C=C/c2ccc([N+](=O)[O-])cc2)cc1`, the activity change, negative = cytotoxicity was 7.98% [at 8.39 µM] (inactive) in test [1] and -0.457% [at 8.39 µM] (inactive) in [3]. In addition, in test [2], the Potency was 0.872 µM (active). The viability change, negative = cytotoxic in test [4] is 8.12% [at 8.39 µM] (inactive). The activity change in test [5] was 7.46% [at 8.39 µM] (inactive).

As to `COc1cc(C(=O)OCCCN2CCCN(CCCOC(=O)c3cc(OC)c(OC)c(OC)c3)CC2)cc(OC)c1OC`, the Potency result in test [6], in [8], in test [2] and in test [3] was “inactive” throughout. Further, the results for the Potency in [7] and in [4] were 13.3 µM (active) and 10.6 µM (active), respectively. Also, the molecule was called inactive in [5].

As to `CCN(CC)CCOC(=O)C(c1ccccc1)C1CCCCC1` (stereo unspecified), the Potency result in [6], in test [7], in [8], in [2] and in test [3] was “inactive” throughout. The outcome in [5] was inactive.

`COc1cc2nc(N(C)CCCNC(=O)C3CCCO3)nc(N)c2cc1OC` (stereo unspecified): in test [7], the Potency was 23.7 µM (active). Further, the Potency entry in test [8], in test [2], in [3], in test [9] and in test [4] was “inactive” throughout. Further, the result in [5] was inactive.

Consider `CC(C)Nc1ccc(NC(C)C)c2c1C(=O)c1ccccc1C2=O`, for which the Potency result in test [1] and in test [4] was “inactive” each time. The Potency in test [2] and in [3] was 12.7 µM (active) throughout. Further, the molecule was called inactive in test [5].

With `C=CC(=O)OCCOCCOC(=O)C=C`, the Potency in [1] was 61.4 µM (active); in test [9], 21.8 µM (active); in test [4], 27.4 µM (active). In addition, the Potency entry in test [2] and in test [3] was “inactive” in each case. Also, in [5], the molecule was classed as inactive.
